Measured values: PubChem BioAssay AID1159580 (chemical genetic matrix, 2015)
Screen size: about 5,500 compounds; about 2,000 (36%) were called active. Roughly 18% stayed inconclusive and do not appear here. No stated cut-off is given here; in the data, active means normalized growth mostly below about 0.91 (no sharp cut-off); inconclusive means no clear call, values can overlap the other calls; inactive means mostly above about 0.92. The list shows a part of the results.

Experiment: chemical genetic growth profiling, strain panel (AID 1159580);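 further: tested at 20 µM; growth read once vehicle control cultures reached saturation at 30 °C; 1 = growth at the plate median or of vehicle wells; lower values mean less growth of the strain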
Settings: growth OD

Measured: normalized growth

c1ccc(N=Nc2ccccc2)cc1
inactive: S. cerevisiae deletion strains, locus YJR066W, strain TOR1, active compounds read low 0.95 | S. cerevisiae deletion strains, locus YJR075W, strain HOC1, active compounds read low 0.98 | S. cerevisiae deletion strains, locus YKL009W, strain mrt4, active compounds read low 1 | S. cerevisiae deletion strains, locus YKL068W, active compounds read low 1.02 | S. cerevisiae deletion strains, locus YKL085W, strain MDH1 (second series), active compounds read low 1.01 | S. cerevisiae deletion strains, locus YKL085W, strain MDH1, active compounds read low 1.01 | S. cerevisiae deletion strains, locus YKL160W, strain elf1, active compounds read low 0.996 | S. cerevisiae deletion strains, locus YKL190W, strain CNB1, active compounds read low 0.993 | S. cerevisiae deletion strains, locus YKR001C, strain vps1, active compounds read low 0.979 | S. cerevisiae deletion strains, locus YKR026C, strain gcn3, active compounds read low 0.982 | S. cerevisiae deletion strains, locus YKR091W, strain srl3, active compounds read low 0.987 | S. cerevisiae deletion strains, locus YLL001W, strain dnm1, active compounds read low 0.977 | S. cerevisiae deletion strains, locus YLL026W, active compounds read low 0.986 | S. cerevisiae deletion strains, locus YLL041C, strain sdh2, active compounds read low 0.989 | S. cerevisiae deletion strains, locus YLR027C, strain aat2, active compounds read low 0.983 | S. cerevisiae deletion strains, locus YLR039C, strain RIC1, active compounds read low 0.878 | S. cerevisiae deletion strains, locus YLR058C, strain SHM2, active compounds read low 0.992 | S. cerevisiae deletion strains, locus YLR102C, strain apc9, active compounds read low 1.03 | S. cerevisiae deletion strains, locus YLR113W, strain HOG1, active compounds read low 0.978 | S. cerevisiae deletion strains, locus YLR221C, strain rsa3, active compounds read low 0.984 | S. cerevisiae deletion strains, locus YLR258W, strain gsy2, active compounds read low 0.974 | S. cerevisiae deletion strains, locus YLR262C, strain YPT6 (second series), active compounds read low 0.921 | S. cerevisiae deletion strains, locus YLR262C, strain YPT6, active compounds read low 0.887 | S. cerevisiae deletion strains, locus YLR268W, strain sec22, active compounds read low 0.988 | S. cerevisiae deletion strains, locus YLR320W, strain mms22, active compounds read low 0.993 | S. cerevisiae deletion strains, locus YLR330W, strain CHS5, active compounds read low 1.01 | S. cerevisiae deletion strains, locus YLR342W, strain FKS1 (second series), active compounds read low 0.966 | S. cerevisiae deletion strains, locus YLR342W, strain FKS1, active compounds read low 0.994 | S. cerevisiae deletion strains, locus YLR357W, strain rsc2, active compounds read low 0.97 | S. cerevisiae deletion strains, locus YLR370C, strain arc18, active compounds read low 0.996 | S. cerevisiae deletion strains, locus YLR371W, strain rom2, active compounds read low 1.02 | S. cerevisiae deletion strains, locus YLR384C, strain iki3, active compounds read low 0.973 | S. cerevisiae deletion strains, locus YLR418C, strain cdc73, active compounds read low 1 | S. cerevisiae deletion strains, locus YML016C, strain PPZ1, active compounds read low 1.01 | S. cerevisiae deletion strains, locus YML032C, strain rad52, active compounds read low 1.01 | S. cerevisiae deletion strains, locus YML120C, strain ndi1, active compounds read low 0.976 | S. cerevisiae deletion strains, locus YML124C, strain tub3, active compounds read low 1.03 | S. cerevisiae deletion strains, locus YMR058W, strain fet3, active compounds read low 0.99 | S. cerevisiae deletion strains, locus YMR078C, strain ctf18, active compounds read low 1.01 | S. cerevisiae deletion strains, locus YMR125W, strain sto1, active compounds read low 0.978 | S. cerevisiae deletion strains, locus YMR129W, active compounds read low 0.991 | S. cerevisiae deletion strains, locus YMR205C, strain PFK2, active compounds read low 0.952 | S. cerevisiae deletion strains, locus YMR223W, strain ubp8, active compounds read low 1 | S. cerevisiae deletion strains, locus YMR231W, strain pep5, active compounds read low 0.991 | S. cerevisiae deletion strains, locus YMR263W, strain SAP30, active compounds read low 0.972 | S. cerevisiae deletion strains, locus YMR307W, strain GAS1, active compounds read low 0.945 | S. cerevisiae deletion strains, locus YNL067W, strain RPL9B, active compounds read low 0.975 | S. cerevisiae deletion strains, locus YNL071W, strain lat1, active compounds read low 1 | S. cerevisiae deletion strains, locus YNL183C, strain NPR1, active compounds read low 0.904 | S. cerevisiae deletion strains, locus YNL209W, strain ssb2, active compounds read low 0.991 | S. cerevisiae deletion strains, locus YNL233W, strain BNI4, active compounds read low 0.971 | S. cerevisiae deletion strains, locus YNL248C, strain rpa49, active compounds read low 0.993 | S. cerevisiae deletion strains, locus YNL250W, strain rad50, active compounds read low 1.03 | S. cerevisiae deletion strains, locus YNL271C, strain bni1, active compounds read low 1.03 | S. cerevisiae deletion strains, locus YNL298W, strain CLA4, active compounds read low 1 | S. cerevisiae deletion strains, locus YNL307C, strain MCK1, active compounds read low 1 | S. cerevisiae deletion strains, locus YNL322C, strain KRE1 (second series), active compounds read low 0.974 | S. cerevisiae deletion strains, locus YNR049C, strain mso1, active compounds read low 0.994 | S. cerevisiae deletion strains, locus YNR052C, strain pop2, active compounds read low 1.03 | S. cerevisiae deletion strains, locus YOL006C, strain TOP1, active compounds read low 0.974 | S. cerevisiae deletion strains, locus YOL012C, strain htz1 0.782 | S. cerevisiae deletion strains, locus YOL147C, strain pex11, active compounds read low 1.02 | S. cerevisiae deletion strains, locus YOR001W, strain rrp6, active compounds read low 0.991 | S. cerevisiae deletion strains, locus YOR061W, strain CKA2, active compounds read low 1 | S. cerevisiae deletion strains, locus YOR069W, strain VPS5, active compounds read low 1 | S. cerevisiae deletion strains, locus YOR070C, strain gyp1, active compounds read low 0.985 | S. cerevisiae deletion strains, locus YOR080W, strain dia2, active compounds read low 0.974 | S. cerevisiae deletion strains, locus YOR083W, strain WHI5, active compounds read low 0.989 | S. cerevisiae deletion strains, locus YOR106W, strain vam3, active compounds read low 0.987 | S. cerevisiae deletion strains, locus YOR136W, strain idh2, active compounds read low 1.02 | S. cerevisiae deletion strains, locus YOR144C, strain elg1, active compounds read low 1.02 | S. cerevisiae deletion strains, locus YOR184W, strain ser1, active compounds read low 0.912 | S. cerevisiae deletion strains, locus YOR231W, strain MKK1, active compounds read low 0.944 | S. cerevisiae deletion strains, locus YOR265W, strain rbl2, active compounds read low 0.985 | S. cerevisiae deletion strains, locus YOR270C, strain vph1, active compounds read low 1.11 | S. cerevisiae deletion strains, locus YOR290C, strain snf2, active compounds read low 0.998 | S. cerevisiae deletion strains, locus YOR316C, strain cot1, active compounds read low 1.03 | S. cerevisiae deletion strains, locus YPL051W, strain arl3, active compounds read low 0.987 | S. cerevisiae deletion strains, locus YPL055C, strain LGE1, active compounds read low 0.995 | S. cerevisiae deletion strains, locus YPL078C, strain atp4, active compounds read low 0.979 | S. cerevisiae deletion strains, locus YPL106C, strain sse1, active compounds read low 0.98 | S. cerevisiae deletion strains, locus YPL240C, strain hsp82, active compounds read low 0.986 | S. cerevisiae deletion strains, locus YPL256C, strain CLN2, active compounds read low 0.953 | S. cerevisiae deletion strains, locus YPR119W, strain clb2, active compounds read low 1.03 | S. cerevisiae deletion strains, locus YPR141C, strain kar3, active compounds read low 1.03 | S. cerevisiae deletion strains, locus YPR163C, strain tif3, active compounds read low 1.04 | S. cerevisiae deletion strains, locus YPR167C, strain met16, active compounds read low 1.02 | S. cerevisiae deletion strains, strain wtn01, active compounds read low 1.04 | S. cerevisiae strains, strain wild type, active compounds read low 1
